Here are results for 66 molecules from PubChem BioAssay (Tox21).

Records with an inconclusive call do not appear. Entries that show only a call come without a potency. Active and inactive are the calls of the source. Calls follow the shape of the dose curve; as a rule, active = well fitted activation curve with a large enough effect in the signal ratio in the repeat runs (not every such curve was filed as active); inconclusive = weak or mixed curves; inactive = flat fitted curve, though single readings scatter; the % refers to the signal ratio.

The nature of the test: p53 small molecule agonists, cell-based qHTS assay (AID 1963582). Particulars: HCT-116 p53RE-bla reporter, beta-lactamase FRET ratio, 16 h; series mostly up to 66 µM. In outline: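 Compounds are pin-transferred in DMSO onto p53RE-bla cells and incubated 16 h at 37 C. The B/G FRET beta-lactamase substrate is then applied for 2 h at RT and fluorescence recorded.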
Background: Quantitative high-throughput screening tests each substance at several concentrations.

Turning to `CNC[C@H](O)[C@@H](O)[C@H](O)[C@H](O)CO`, the Potency result was “inactive”.

Regarding `Nc1ccc(S(=O)(=O)Nc2nccs2)cc1`, the Potency entry was “inactive”.

On to `c1ccc(Oc2ccccc2)cc1`, for which the Potency entry was “inactive”.

As for `CC1=C(/C=C/C(C)=C/C=C/C(C)=C/C(=O)Nc2ccc(O)cc2)C(C)(C)CCC1`, the Potency result is “inactive”.

As for `O=C(O)c1ccc(C(=O)O)cc1`, the Potency entry is “inactive”.

For the molecule `CCCCC(CC)CO` (stereo unspecified), the Potency result is “inactive”.

As for `Cc1cc(C)nc(NS(=O)(=O)c2ccc(N)cc2)n1`, the Potency entry was “inactive”.

Turning to `CN/C(=C\[N+](=O)[O-])NCCSCc1csc(CN(C)C)n1`, the Potency result is “inactive”.

Turning to `O=[N+]([O-])C(CO)(CO)CO`, the Potency result was “inactive”.

On to `CC(=O)Nc1ccc2c(c1)Cc1cc(NC(C)=O)ccc1-2`, for which the Potency result was “inactive”.

Consider `CCCCCC1C(=O)CCC1CC(=O)OC` (stereo unspecified), for which the Potency result was “inactive”.

Regarding `NC(N)=NC(=O)c1nc(Cl)c(N)nc1N`, the Potency entry is “inactive”.

Turning to `C[C@]12C[C@H](O)[C@H]3[C@@H](CCC4=CC(=O)CC[C@@]43C)[C@@H]1CC[C@@H]2C(=O)CO`, the Potency entry is “inactive”.

Turning to `NCCNc1cccc2ccccc12`, the Potency result was “inactive”.

For `CC(C)=CCC/C(C)=C/C=O`, the Potency result is “inactive”.

Regarding `OC[C@@H](O)[C@H](O)[C@H](O)[C@@H](O)CO`, the Potency entry is “inactive”.

As to `CCCCNC(N)=O`, the Potency result was “inactive”.

For the molecule `C[C@H]1C[C@H]2[C@@H]3CCC4=CC(=O)C=C[C@]4(C)[C@@]3(F)[C@@H](O)C[C@]2(C)[C@@]1(O)C(=O)CO`, the Potency entry is “inactive”.

Turning to `Cc1ccc2c(c1)C(=O)OC2=O`, the Potency entry was “inactive”.

Consider `Cc1ncc(CO)c(CO)c1O`, for which the Potency result is “inactive”.

Consider `Cc1cnc(NC(=O)C2=C(O)c3ccccc3S(=O)(=O)N2C)s1`, for which the Potency entry was “inactive”.

In the case of `Nc1ccc2c(c1)C(=O)c1ccccc1C2=O`, the Potency result was “inactive”.

Take `CCCCC(=O)O`: the Potency result is “inactive”.

Regarding `CN(C)CCOCCN(C)C`, the Potency entry is “inactive”.

In the case of `CCCCOC(=O)COc1ccc(Cl)cc1Cl`, the Potency entry was “inactive”.

For `CCc1cccc(O)c1`, the Potency entry was “inactive”.

Regarding `Cc1cc(C2(c3cc(C)c(O)cc3C)OS(=O)(=O)c3ccccc32)c(C)cc1O`, the Potency result is “inactive”.

As to `CCCCCCCCCCCCS`, the Potency result is “inactive”.

For the molecule `C#CCN(C)Cc1ccccc1`, the Potency result was “inactive”.

In the case of `CC(=O)Nc1ccc(C(=O)O)cc1`, the Potency entry is “inactive”.

For the molecule `O=C1OC(c2ccc(O)cc2)(c2ccc(O)cc2)c2ccccc21`, the Potency result is “inactive”.

Take `O=c1[nH]c(=O)n([C@H]2C[C@H](O)[C@@H](CO)O2)cc1Br`: the Potency result is “inactive”.

As to `O=S(=O)(O)c1ccc2ccccc2c1`, the Potency entry is “inactive”.

As for `Cc1ccc(C)c(S(=O)(=O)O)c1`, the Potency entry was “inactive”.

Take `CCO[Si](CCCNC(N)=O)(OCC)OCC`: the Potency result is “inactive”.

`CCCCOCCOC(=O)c1ccccc1C(=O)OCCOCCCC`: the Potency result is “inactive”.

Regarding `NC(=NCCCCCCN=C(N)/N=C(\N)Nc1ccc(Cl)cc1)/N=C(\N)Nc1ccc(Cl)cc1`, the Potency result is “inactive”.

As to `CCCCN(CCCC)CCCC`, the Potency entry is “inactive”.

As for `CC(=O)c1ccc(O)cc1`, the Potency result is “inactive”.

Turning to `Cn1c([N+](=O)[O-])cnc1COC(N)=O`, the Potency entry is “inactive”.

As for `COC(=O)CC(=O)OC`, the Potency entry is “inactive”.

On to `C=Cc1cccc(C)c1`, for which the Potency result is “inactive”.

Turning to `OC[C@]1(O)OC[C@@H](O)[C@H](O)[C@@H]1O`, the Potency entry is “inactive”.

As to `C=CN1CCCC1=O`, the Potency result is “inactive”.

In the case of `Cc1cn([C@H]2C[C@H](N=[N+]=[N-])[C@@H](CO)O2)c(=O)[nH]c1=O`, the Potency result is “inactive”.

Regarding `[Na+]`, the Potency entry is “inactive”.

For the molecule `CC(=O)C(C)C`, the Potency result is “inactive”.

For the molecule `CC(CCO)CC(C)(C)C` (stereo unspecified), the Potency entry was “inactive”.

As to `CCOCCOCCO`, the Potency entry was “inactive”.

Regarding `Nc1ccc(O)c(C(=O)O)c1`, the Potency result is “inactive”.

Take `CC(=O)C(=O)O`: the Potency result is “inactive”.

`CN(C)C`: the Potency result is “inactive”.

In the case of `c1cc(-c2ccncc2)ccn1`, the Potency entry is “inactive”.

Consider `CC1(C)OC(=O)NC1=O`, for which the Potency result was “inactive”.

With `Cc1cc(=O)[nH]c(C(C)C)n1`, the Potency result is “inactive”.

With `CCCCNC(=O)NS(=O)(=O)c1ccc(N)cc1`, the Potency result is “inactive”.

Turning to `COC(=O)CCCC(=O)OC`, the Potency entry was “inactive”.

Regarding `C=C1C2CCC(C2)C1(C)C` (stereo unspecified), the Potency entry was “inactive”.

For `O=C(OCc1ccccc1)c1ccccc1O`, the Potency entry is “inactive”.

Consider `NC(=O)N/N=C/c1ccc([N+](=O)[O-])o1`, for which the Potency result was “inactive”.

Consider `NNC(=O)c1ccncc1`, for which the Potency entry is “inactive”.

Turning to `CCc1cccc(CC)c1N`, the Potency entry is “inactive”.

With `O=C(O)c1ccccc1`, the Potency result is “inactive”.

For the molecule `COC(=O)c1ccccc1`, the Potency result is “inactive”.

With `CCCCC(CC)COC(=O)/C=C/c1ccc(OC)cc1` (stereo unspecified), the Potency entry is “inactive”.

Take `CCC(Cc1c(I)cc(I)c(N)c1I)C(=O)O` (stereo unspecified): the Potency entry is “inactive”.
